# Laboratory results: PubChem BioAssay AID504546 (Broad Institute, 2011)
# Results filed as inconclusive are left out. The source made the active and inactive calls.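 Rule for the calls: active = every repeat run fits a falling-signal curve with half-maximal potency within ten times top tested dose; inconclusive = runs disagree, or flat moderate drop, or poor fit; inactive = every run inactive, including signal moving upward.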
# Assay: inhibition of ADP-Glo detection reagents, dose response, artefact control for CDK5 inhibitor project, biochemical, luminescence, cherry-picked samples, set 2 (AID 504546)
# Details: ADP-Glo detection reagent counter screen, 5 uM ADP; series mostly up to 30 µM
row,Structure (SMILES),outcome
1,CC(C)(C)N=Cc1c(O)ccc2oc3c(c12)CCCC3,inactive
2,CC(=O)[C@H]1CC[C@H]2[C@@H]3CC=C4C[C@@H](OS(=O)(=O)O)CC[C@]4(C)[C@H]3CC[C@]12C,inactive
3,C=CCNc1nc(N)c(C(=O)c2ccc3c(c2)OCO3)s1,inactive
4,CCOc1cc(C(=O)N2CCN(c3ccccn3)CC2)cc(OCC)c1OCC,inactive
5,O=c1c(O)cccc2cc(O)c(O)c(O)c12,inactive
6,COc1ccc(S(=O)(=O)Nc2c(C(=O)O)[nH]c3ccc(OC)cc23)c(OC)c1,inactive
7,Cc1nn(-c2ccccn2)c2c1C(=O)CC(C)(C)C2Br (stereo not given),inactive
8,Fc1ccccc1/C=N/Nc1ncnc2nc[nH]c12,inactive
9,O=C(NNC(=O)c1cccs1)c1ccccc1,inactive
10,Cc1ccc2nc(Cl)c(C#N)cc2c1,inactive
11,NC(=O)c1cc([N+](=O)[O-])c(Cl)cc1NCc1cccnc1,inactive
12,NC(=O)N/N=C/c1c(O)ccc2oc3c(c12)CCCC3,inactive
13,COc1ccc2nc3c(cc2c1)c(NC(=O)C1CCCO1)nn3CC(C)C (stereo not given),inactive
14,Cc1cccc(Nc2nc(N)c([N+](=O)[O-])c(NCCO)n2)c1,inactive
15,O=C(c1ccc(F)cc1)c1cnc(Nc2ccccc2)s1,inactive
16,Nc1nc(Nc2ccccc2)nc(NCCO)c1[N+](=O)[O-],inactive
17,Oc1cccc(C=NNc2ccccn2)c1,inactive
18,Oc1[nH]c2ccccc2c1C1=NCCCCC1,inactive
19,COc1ccc(Nc2nccc(-c3ccc(C#N)cc3)n2)cc1,inactive
20,CC(C)=CCNc1ncnc2c1c(C#N)cn2C1OC(CO)C(O)C1O (stereo not given),inactive
